Rows were chosen to be rich in hits. Some 21% of all compounds tested hit in one or more screens of this group.
Pf growth 48h: inhibits P. falciparum growth in the first generation, 48 h; AID 504832; 5.9% of 310,000 active; P. falciparum luciferase growth in erythrocytes, 48 h; Potency, µM (doses to about 28.7 µM), inactives show top-dose activity change, negative = inhibition, usual class: inhibitors; active = well fitted inhibition curve with a large enough effect; inconclusive = small, poorly fitted or top-dose-only effect, or another doubt; inactive = no such curve, though single readings can be large or run the other way; note: potency is the fitted concentration of half-maximal effect; % is set by controls: 0 for no effect and ±100 for the full control effect
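Erythrocytes infected with P. falciparum carrying an integrated firefly luciferase reporter (2% hematocrit, 0.1% parasitemia final) were exposed to compounds in RPMI 1640 with 0.5% Albumax at 37 C, 5% CO2. Growth inhibition was scored as reduced luminescence.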
CHX counter: counter-screen hit for Shiga toxin inhibitors, cycloheximide; cell reporter, cycloheximide protein synthesis inhibition counterscreen; max response, %; 12% of 300,000 active; in the data active = max response mostly above about 13%, no sharp cut-off; inactive = mostly below about 14%; note: read at 38.3 µM for the half of the compounds with a filed dose; 0% is about no effect
Shiga inhibitor: inhibitors of Shiga toxin in Vero cells; Vero cells, Shiga toxin protein synthesis inhibition reporter; inhibition, % at 38.7 µM; 9.2% of 290,000 active; in the data active = inhibition mostly above about 28%, no sharp cut-off; inactive = mostly below about 43%; note: 0% is about no effect
Pf growth 96h: P. falciparum growth inhibition at 96 hours | P. falciparum luciferase reporter growth, 96 h | Potency, µM (top dose mostly 28.7 µM), for inactives: top-dose activity change, negative = inhibition, most hits filed as inhibitors | 6.9% of 320,000 active | AID 504834; active = well fitted inhibition curve with a large enough effect; inconclusive = small, poorly fitted or top-dose-only effect, or another doubt; inactive = no such curve, though single readings can be large or run the other way; note: potency is the fitted concentration of half-maximal effect; % is set by controls: 0 for no effect and ±100 for the full control effect
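Infected RBCs, 2% Hct / 0.05% parasitemia final; luciferase-reporter P. falciparum; cpd 96 h, 37 C, 5% CO2; luciferase detection reagent; luminescence.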
SARS PLpro yeast: inhibitors of SARS-CoV papain-like protease in yeast. S. cerevisiae expressing SARS-CoV PLpro, growth rescue. Potency, µM (highest dose often 32.9 µM), for the others: at the top dose activity, positive = growth rescue, usual class: activators. 0.19% of 330,000 active. AID 485353; note: potency is the fitted concentration of half-maximal effect; 0% is about no effect; nearly all actives have a fitted effect of over 55% in size
NS1 inh: inhibitors of influenza NS1 protein function | Potency, µM (titrated, usually from 46.1 µM), for the others: at the top dose activity, positive = more growth | 0.4% of 270,000 active; note: potency is the fitted concentration of half-maximal effect; actives are rising curves; nearly all actives have a fitted effect of over 50% in size
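Read-out: OD600 growth recovery of NS1-expressing budding yeast. Cells grown overnight at 30C in -URA glucose medium, washed, resuspended and diluted 1:100 in 2% galactose assay medium, pH 6.0. Same strain lacking NS1 served as positive control.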
Active calls of the source: *. Unless noted, calls come from the whole dose curve.

What do the screens show for `COc1ccc(-n2c(=O)c3c(C)c(C)sc3n(Cc3ccc(F)cc3)c2=O)c(OC)c1`?
Pf growth 48h: inconclusive; CHX counter: -1.8; Shiga inhibitor: -9.0; Pf growth 96h: inconclusive; SARS PLpro yeast: 0.7%

What do the screens show for `CCN(CC)c1ccc(C(=O)NNC(=O)C2CSC3(C)CCC(=O)N23)cc1` (stereo not given)?
Pf growth 48h: inconclusive; Pf growth 96h: inconclusive; SARS PLpro yeast: 0.4%

Results for O=C(CSc1nc(N2CCOCC2)nc(N2CCOCC2)n1)Nc1cccc(C(F)(F)F)c1 ?
Pf growth 48h: 10.8%; CHX counter: -3.7; Shiga inhibitor: -2.9; Pf growth 96h: 2.08µM*; SARS PLpro yeast: -6.6%; NS1 inh: inconclusive

What do the screens show for `CC(C)c1cccc(C(C)C)c1NC(=O)c1ccc(OCC(=O)NCc2ccccc2)cc1`?
Pf growth 48h: 20.8%; CHX counter: -3.8; Shiga inhibitor: 15.0; Pf growth 96h: inconclusive; SARS PLpro yeast: -9.0%; NS1 inh: 25.3%

How did CN(C)S(=O)(=O)c1cccc(NC(=O)COC(=O)c2cc3ccccc3oc2=O)c1 do in these assays?
Pf growth 48h: -7.4%; CHX counter: 51.0*; Shiga inhibitor: 134.4*; Pf growth 96h: 31.9%; SARS PLpro yeast: -0.4%; NS1 inh: 1.3%

Results for CC(c1nccs1)N(C)c1nc2nonc2nc1N(C)C (stereo not given) ?
Pf growth 48h: 8.2%; CHX counter: -0.8; Shiga inhibitor: -29.5; Pf growth 96h: 13.1µM*; SARS PLpro yeast: 0.7%; NS1 inh: 3.1%

What do the screens show for `NC1=NN=C(c2ccc3c(c2)OCCO3)CS1`?
Pf growth 48h: inactive; CHX counter: -1.1; Shiga inhibitor: 23.9; Pf growth 96h: 36.2%; SARS PLpro yeast: 1.7%

How did COc1ccccc1CCNC(=O)/C(=C/c1cccnc1)NC(=O)c1ccccc1 do in these assays?
Pf growth 48h: -11.3%; CHX counter: -2.3; Shiga inhibitor: -8.6; Pf growth 96h: 10.4µM*; SARS PLpro yeast: -24.9%; NS1 inh: 5.6%

What do the screens show for `Cc1cccc(OCc2nc(-c3cccnc3)no2)c1`?
Pf growth 48h: 42.1%; CHX counter: 15.3*; Shiga inhibitor: active; Pf growth 96h: -3.5%; SARS PLpro yeast: 5.1%; NS1 inh: -7.4%

Results for CCOc1ccc2c(c1)C(c1cccs1)=NNC(c1cccnc1)=N2 ?
Pf growth 48h: -23.1%; CHX counter: 9.5; Shiga inhibitor: -0.5; Pf growth 96h: -19.2%; SARS PLpro yeast: 1.7%

What do the screens show for `CCOC(=O)C1CCCN(C(=O)c2cc(-c3ccccc3)on2)C1` (stereo not given)?
Pf growth 48h: 180.9%; CHX counter: 42.4*; Shiga inhibitor: 79.4*; SARS PLpro yeast: -4.9%; NS1 inh: -11.0%

How did COc1cccc(C(=O)NCCS(=O)(=O)NCCc2ccccc2)c1 do in these assays?
Pf growth 48h: 51.3%; Pf growth 96h: 125.1%; SARS PLpro yeast: 0.8%

What do the screens show for `CCCCSCCCNC(=O)c1cn(CC)c2ccc(S(=O)(=O)N3CCOCC3)cc2c1=O`?
Pf growth 48h: inconclusive; CHX counter: -5.3; Shiga inhibitor: -6.0; Pf growth 96h: inconclusive; SARS PLpro yeast: -0.2%; NS1 inh: 14.5%

How did CCN(c1ccccc1)S(=O)(=O)c1cc(C(=O)NCC(c2ccco2)N2CCCCC2)ccc1C (stereo not given) do in these assays?
SARS PLpro yeast: -5.5%

Results for CSc1ccc(S(=O)(=O)NC2CC2)cc1 ?
Pf growth 48h: 20.1%; CHX counter: -3.2; Shiga inhibitor: -1.5; Pf growth 96h: inconclusive; SARS PLpro yeast: -11.1%; NS1 inh: 2.2%

How did Cc1[nH]c2ccccc2c1/C=C(\C#N)C(=O)NC(C)c1ccccc1 (stereo not given) do in these assays?
Pf growth 48h: inconclusive; CHX counter: -2.9; Shiga inhibitor: -5.3; Pf growth 96h: inconclusive; SARS PLpro yeast: -42.4%; NS1 inh: 4.9%

How did COc1ccc(C(=O)NC2CCSc3ccccc32)cc1F (stereo not given) do in these assays?
Pf growth 48h: inconclusive; CHX counter: 12.9*; Shiga inhibitor: 6.7; Pf growth 96h: inconclusive; SARS PLpro yeast: -0.8%; NS1 inh: -17.0%

How did CC(C)CN1C=C2C(=O)C(C)(OC(=O)C3CCCC3)C(=O)C=C2C=C1c1ccsc1 (stereo not given) do in these assays?
Pf growth 48h: inconclusive; CHX counter: -1.6; Shiga inhibitor: -7.3; Pf growth 96h: 10.4µM*; SARS PLpro yeast: -1.7%; NS1 inh: 6.9%

Results for Cc1csc(NC(=O)CSc2ncc(-c3ccccc3)[nH]2)n1 ?
Pf growth 48h: 72.8%; CHX counter: 29.5*; Shiga inhibitor: 10.2; Pf growth 96h: 30.6%; SARS PLpro yeast: -6.9%; NS1 inh: -13.1%

What do the screens show for `Cc1nc2sc(C(=O)OC(C)C)c(N)c2c(C)c1C`?
Pf growth 48h: 116.4%; CHX counter: 19.1*; Shiga inhibitor: 40.6*; Pf growth 96h: -8.5%; SARS PLpro yeast: -2.9%

Results for COC(=O)[C@]1(C)N[C@H](CN(C)C(=O)c2ccc(C)cc2)[C@@H]2C(=O)N(C)C(=O)[C@@H]21 ?
SARS PLpro yeast: -2.6%

Results for COc1ccc(CCNS(=O)(=O)c2cc3c4c(c2)C(C)C(=O)N4CCC3)cc1OC (stereo not given) ?
Pf growth 48h: 0.0%; CHX counter: -2.7; Shiga inhibitor: -1.5; Pf growth 96h: inconclusive; SARS PLpro yeast: -0.5%; NS1 inh: 13.5%

What do the screens show for `O=C(/C=C/c1cc2ccccc2o1)c1ccccc1O`?
Pf growth 48h: 125.7%; CHX counter: 41.4*; Shiga inhibitor: 78.5*; Pf growth 96h: 114.1%; SARS PLpro yeast: 0.1%; NS1 inh: -0.4%

How did Cc1ccc(/C=N/n2c(C3CCCCC3)n[nH]c2=S)s1 do in these assays?
Pf growth 48h: inconclusive; CHX counter: -1.4; Shiga inhibitor: -5.9; Pf growth 96h: 2.08µM*; SARS PLpro yeast: -1.6%; NS1 inh: 12.4%

What do the screens show for `COc1ccc2nc(-c3ccc(N(C)C)cc3)sc2c1`?
CHX counter: 31.6*; Shiga inhibitor: 25.3*

Results for O=C(/C=C/c1cn(-c2ccccc2)nc1-c1cccnc1)c1ccco1 ?
Pf growth 48h: inconclusive; CHX counter: 24.7*; Shiga inhibitor: 9.0; Pf growth 96h: 3.4%; SARS PLpro yeast: -0.3%; NS1 inh: -2.6%

How did O=C(Nc1cccc(Cl)c1)C1COc2ccccc2O1 (stereo not given) do in these assays?
Pf growth 48h: -1.8%; CHX counter: 16.4*; Shiga inhibitor: 29.3; Pf growth 96h: 1.65µM*; SARS PLpro yeast: -9.6%; NS1 inh: -16.8%

Screening results (PubChem)
